Experimental data reported in the supplement of paper PMC12636033.
± gives the standard deviation of the averaged measurements. Over roughly 33,000 sequences, “E-score (rank enrichment, -0.5 to 0.5)” has its median near -0.0068; the highest 2% begin near 0.24. Shown is part of a subset that was picked to be rich in the highest values.

system: muMax20 (Max(13-93) K31hArg/K57hArg, M65Nle); assay: PBM 8-mer E-score (E-score (rank enrichment, -0.5 to 0.5)); higher = stronger preferential binding
Description: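 Protein binding microarray (universal PBM chip covering all 10-mers in fixed probe flanks) with chemically synthesized human Max(13-93) bHLH-LZ analogs (not full-length Max) bearing noncanonical residues (hArg, Tha, Aib, Nle at 65) and aromatic Cys staples. Read-out per 8-mer (and its reverse complement): E-score (rank-based enrichment, -0.5 to 0.5) and Z-score of median probe intensity.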

Row | Sequence | PBM 8-mer E-score
1 | CCCGCCCC | 0.273 ± 0.057
2 | ATACTTTA | 0.279 ± 0.0074
3 | GTCTGCCA | -0.165 ± 0.0054
4 | CCGTGTTC | 0.00613 ± 0.046
5 | CGGCGACC | -0.159 ± 0.097
6 | GAAGCTTA | 0.129 ± 0.018
7 | AATACTAC | 0.197 ± 0.038
8 | ACCACAGG | -0.113 ± 0.031
9 | AATTGGGC | 0.0726 ± 0.029
10 | CAACAGAG | -0.088 ± 0.056
11 | ACAAACCC | 0.11 ± 0.054
12 | GTATGGGA | -0.111 ± 0.019
13 | ATCGTCGA | -0.133 ± 0.025
14 | GATCTTGA | 0.101 ± 0.013
15 | GTGTGAAA | 0.141 ± 0.027
16 | AAAATCAA | 0.0939 ± 0.085
17 | AACTCCCG | -0.034 ± 0.042
18 | CAATATTA | 0.221 ± 0.056
19 | AATGGTAC | 0.0908 ± 0.11
20 | GCATGTCC | 0.00639 ± 0.093
21 | ATATTTTA | 0.203 ± 0.0096
22 | CAAATACA | 0.325 ± 0.037
23 | ATACGTAA | 0.112 ± 0.077
24 | CCACGTTC | 0.114 ± 0.033
25 | AAACGGCT | -0.0843 ± 0.069

Row | Sequence | PBM 8-mer E-score
26 | CCAACAGA | -0.00227 ± 0.052
27 | CCGAGGAA | 0.0622 ± 0.053
28 | GTGCATCA | 0.145 ± 0.039
29 | AGGCATGC | 0.121 ± 0.03
30 | ACACGTCG | -0.148 ± 0.048
31 | ACATAAAA | 0.229 ± 0.019
32 | CCGCGAGG | -0.191 ± 0.082
33 | ACTTTAGC | -0.00298 ± 0.1
34 | CGCACTAG | -0.0251 ± 0.025
35 | TAAACACA | 0.218 ± 0.043
36 | ACTATATG | 0.191 ± 0.089
37 | GATGTACC | 0.0595 ± 0.065
38 | ACACGTGA | 0.432 ± 0.055
39 | ACGTGGTC | 0.213 ± 0.093
40 | AAAATTTT | 0.305 ± 0.019
41 | GCATATGC | 0.24 ± 0.032
42 | AGTTAGCA | 0.0279 ± 0.055
43 | ATAAATTA | 0.262 ± 0.08
44 | TATAATCA | 0.247 ± 0.037
45 | ATAAACTC | 0.117 ± 0.039
46 | TTACAAAA | 0.126 ± 0.043
47 | CCCGAGCA | 0.00085 ± 0.0024
48 | CCACGCGC | 0.03925 ± 0.00016
49 | ACGTGAGG | 0.111 ± 0.1
50 | GGTATACA | 0.109 ± 0.022

Row | Sequence | PBM 8-mer E-score
51 | AAAAACCC | -0.0325 ± 0.027
52 | ATAATAAA | 0.217 ± 0.023
53 | ATAACTAG | 0.0985 ± 0.14
54 | GTTAGAAC | -0.0507 ± 0.042
55 | ATTATATG | 0.251 ± 0.03
56 | ATGATATG | 0.21 ± 0.12
57 | CCTTTTTA | 0.0863 ± 0.063
58 | ATGTATCG | 0.213 ± 0.065
59 | ACTAGATC | -0.0146 ± 0.044
60 | AACAGGGA | 0.0422 ± 0.055
61 | CGCCGACC | -0.14 ± 0.057
62 | GAAGGTGC | -0.0729 ± 0.043
63 | CTGTATTA | 0.129 ± 0.013
64 | AACGTGCG | 0.129 ± 0.053
65 | TGGTTACA | 0.0957 ± 0.036
66 | CTAATAAC | 0.19 ± 0.074
67 | TTAATTAA | 0.324 ± 0.12
68 | GCATGCAA | 0.147 ± 0.034
69 | AATGATAA | 0.11 ± 0.021
70 | ACTACTTA | 0.114 ± 0.13
71 | AACGTGCT | 0.0241 ± 0.0069
72 | GGATAATA | 0.0335 ± 0.0051
73 | AACAACGA | 0.147 ± 0.012
74 | CACCCGGG | -0.361 ± 0.014
75 | AGTATACT | 0.258 ± 0.04

Row | Sequence | PBM 8-mer E-score
76 | GAATATAC | 0.157 ± 0.014
77 | CTACATTC | 0.0325 ± 0.15
78 | ACGTGCGC | 0.241 ± 0.014
79 | CTTAATAC | 0.214 ± 0.041
80 | AAGAGACC | 0.0547 ± 0.019
81 | GTATTAGA | 0.213 ± 0.0064
82 | AAAGGCTA | -0.0552 ± 0.0014
83 | AGAGCATA | 0.0465 ± 0.086
84 | ATATTAAG | 0.163 ± 0.058
85 | ACATGTTA | 0.241 ± 0.085
86 | AATGACTC | 0.152 ± 0.015
87 | GCCTTGTA | 0.029 ± 0.077
88 | TAACGGGA | -0.0715 ± 0.059
89 | CATTATTA | 0.242 ± 0.051
90 | CCCTGCAC | -0.03728 ± 0.00027
91 | CACGTTAG | 0.0823 ± 0.07
92 | ATTTCATC | 0.17 ± 0.077
93 | GCATTGCA | 0.14 ± 0.028
94 | CAATTTGA | 0.246 ± 0.051
95 | ACTTTTGC | 0.0617 ± 0.018
96 | CGACAAGA | -0.0978 ± 0.12
97 | GCCGGTCA | -0.116 ± 0.078
98 | CTTTCAAC | 0.0143 ± 0.071
99 | CTAATACC | 0.0669 ± 0.08
100 | ATTCGACG | 0.0309 ± 0.1

Row | Sequence | PBM 8-mer E-score
101 | AGCTCTTG | 0.00816 ± 0.055
102 | CCGTGAGA | -0.189 ± 0.067
103 | AGACTGGG | -0.147 ± 0.064
104 | CCATACAG | -0.0198 ± 0.047
105 | ACGTATCG | -0.00982 ± 0.017
106 | ATATCATG | 0.175 ± 0.056
107 | ATCCTACA | -0.0539 ± 0.011
108 | CGCATTAA | -0.00237 ± 0.005
109 | ATTCAGCA | 0.076 ± 0.071
110 | AATAGTAA | 0.152 ± 0.012
111 | AGCACGTG | 0.436 ± 0.07
112 | AATGAATA | 0.275 ± 0.093
113 | CCAGAAAC | -0.112 ± 0.092
114 | ATAATGTC | 0.0566 ± 0.18
115 | ACATGTGA | 0.313 ± 0.063
116 | ATGTTACC | 0.106 ± 0.016
117 | ACATATGG | 0.12 ± 0.078
118 | CGTTATAC | 0.036 ± 0.026
119 | ATGGTCGG | 0.12 ± 0.014
120 | GCGCGAAC | -0.0762 ± 0.17
121 | AATATATT | 0.244 ± 0.0097
122 | GCCCACAC | 0.0523 ± 0.0056
123 | ATAATTAG | 0.223 ± 0.1
124 | CCCGCGCA | -0.124 ± 0.031
125 | AACGTTAG | 0.091 ± 0.026

Row | Sequence | PBM 8-mer E-score
126 | AGCCCCTC | 0.0302 ± 0.046
127 | GTATGTGA | 0.0146 ± 0.021
128 | ATATTATA | 0.308 ± 0.012
129 | GATTAATC | -0.0526 ± 0.063
130 | ACATGTCA | 0.0739 ± 0.079
131 | GGAGAACC | -0.142 ± 0.092
132 | ACGTGTCC | 0.166 ± 0.052
133 | AATTCTTA | 0.0618 ± 0.12
134 | AAGCGTCC | -0.0322 ± 0.057
135 | GGTTTGTA | -0.00997 ± 0.022
136 | CGCGACCA | -0.136 ± 0.0046
137 | AAAACAGG | -0.0042 ± 0.15
138 | CCCACGCC | -0.00197 ± 0.078
139 | CATTTCAA | 0.217 ± 0.053
140 | ATGTGAAA | 0.317 ± 0.057
141 | CGTATTTA | 0.248 ± 0.068
142 | AATAATCC | 0.0218 ± 0.0033
143 | CAAGGATA | 0.00143 ± 0.082
144 | ATGTATTC | 0.107 ± 0.074
145 | ACGCCATA | 0.0949 ± 0.073
146 | CGTTCGCA | -0.0226 ± 0.0093
147 | GAAGAAAA | 0.119 ± 0.022
148 | GGATAGCC | -0.138 ± 0.11
149 | GCGACTAC | -0.0421 ± 0.049
150 | ATATTCAT | 0.287 ± 0.04

Row | Sequence | PBM 8-mer E-score
151 | GACGTGCC | -0.0314 ± 0.077
152 | ATCCTGAC | -0.115 ± 0.039
153 | ACCGGTGG | -0.147 ± 0.06
154 | GCGTGGTA | 0.148 ± 0.095
155 | CGACTGCC | -0.163 ± 0.0073
156 | CCATGTAA | 0.0522 ± 0.048
157 | GTCTTAGA | -0.0878 ± 0.12
158 | ATATTTAA | 0.344 ± 0.013
159 | AATATAAA | 0.324 ± 0.012
160 | CGTGCACG | 0.283 ± 0.13
161 | AAAAGCTA | 0.123 ± 0.0035
162 | ACACGTGT | 0.469 ± 0.029
163 | TTATTGAA | 0.3 ± 0.045
164 | AAAACAAT | 0.265 ± 0.029
165 | ATGGATCG | -0.294 ± 0.055
166 | GCATTATA | 0.129 ± 0.031
167 | AGTATCTA | 0.344 ± 0.011
168 | AAATATTG | 0.138 ± 0.0027
169 | GTTTTCAA | 0.258 ± 0.079
170 | TCACTACA | 0.0656 ± 0.0014
171 | TACAATAA | 0.33 ± 0.008
172 | CCTTGTAC | 0.176 ± 0.15
